# Measured values from the supplement of paper PMC11417369.
# Over roughly 25,000 sequences, “ln(normalized median fluorescence intensity)” has its median near 6.7; the highest 2% begin near 10. The sample as a whole holds a higher share of the highest values than the screen did.
# System: PfHDP1 homeodomain (GST-tagged)
# Test: gcPBM binding intensity (ln(normalized median fluorescence intensity)); higher = stronger DNA binding
# Procedure, shortened: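 In this array assay, P. falciparum DNA-binding domains with a GST tag, expressed in E. coli, were applied for 1 h to primer-extended double-stranded 36-bp intergenic genomic probes and negative controls on an Agilent 4 × 180k array. Bound protein was visualised with Alexa488 anti-GST antibody at 488 nm. Binding intensity is the highest Masliner-normalised natural-log median intensity across replicate spots of either probe orientation.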
row,Sequence,gcPBM binding intensity (ln)
1,ATAATATATTATTATAGTACTTTATTTTATTTTATG [XGTACX_site2387],6.65
2,TCTAATTATCACATTGCACACACATTTCCTTTTACA [CACACA_site9140],9.66
3,AAATATAAAGTGCACACACACAAAAAAAGAAAAAAA [CACACA_site6452],8.92
4,AAACATAAAGAAAAAAAAAATATATATTTATTTATT [GTGCAC_negctrl_site357],6.33
5,TTAATATAACTTTTTGCACACTTAATTTTTTTTTTT [CACACA_site3364],10.2
6,TTTTGAAACATATGATGTACACGAACATTTAAAAAA [XGTACX_site474],6.6
7,TACCAAAAAAAAAAAAATAAAAATAAAAAAAAAAAT [CACACA_negctrl_site1714],6.27
8,TCCTTTCAACCATATATAATGACATGTACTCAAAAA [GTGCAC_negctrl_site417],6.77
9,TTAATTATAAGAAAAAGTACTCATTACATTATAGAA [XGTACX_site678],6.12
10,TTAACCTTTTGATATTGTACCCATAATCTAATACAA [XGTACX_site769],6.47
11,TATATATAATATTGCACACAAAATTAAAAGTAAATA [CACACA_site19],10.3
12,AAGATAAAATGATGCACACAAAAGGGTGTAATATAT [CACACA_site1706],8.59
13,AATTATGGGGAAAAGACACACATATATATATATATA [CACACA_site2589],9.35
14,TATGTTCCTTTTTGTTGTACTGAAAAATTATGTTCA [XGTACX_site3981],6.61
15,ATATATACATATAAATGTACATAATTATTATGCACA [XGTACX_site1261],9.09
16,AAATAAATAATTTAATGTACATATATAATATATATA [XGTACX_site1831],6.81
17,ATATTTATAAATTGCACACAAATAATAACATTCTAT [CACACA_site2357],10.4
18,TTGCATTAATTTATGTGTACATATAAATTTTTATTT [XGTACX_site3060],6.94
19,TTTTTATATTTCAACATATCACAATTTTATATATCT [CACACA_negctrl_site178],6.43

row,Sequence,gcPBM binding intensity (ln)
1,ATACATAAAATTAAAACACACATTTGATTAAATACG [CACACA_site7088],6.6
2,AGAACTTTTAATGGATGTACAGTTATTTTATTATTT [XGTACX_site6226],6.12
3,GTTCTAATATATTGCACACGTAAAAATATAGGTAAT [CACACA_site886],10.6
4,ATTGGGTACAAATACACACACATATAAATATTAATA [CACACA_site7173],6.68
5,AATATAAATAAAAACACACACACACCGATATATATA [CACACA_site5283],7.05
6,TTTATGAAACAGTGCACACATAAAAATATATACATA [CACACA_site2992],10.1
7,TATGAAAATATATATTGTACAGAATCTATAAAAAAT [XGTACX_site8030],6.39
8,TAAAGGAAATAAAAAACATGCAAATATGAAATATAT [TGCATGCA_site745],6.74
9,ATAGAACTATATTGCACACATAATATATATATATAT [CACACA_site3189],10.7
10,ATTATGCACGGACACACACACACACCCCTAAAAAAT [CACACA_site5426],10.5
11,GATAAATGTATATATGCATGCACATATATTTATACA [TGCATGCA_site748],8.96
12,GTTTTATTTATTTCATGTACACAAAAAAGGTTTTAA [XGTACX_site6525],6.97
13,TATTTAACACCTTATACACACTTTCTTCCTTTTTTA [CACACA_site4590],7.12
14,ATATTTATATATTGCACACAAAAAAAAAAAAAAATC [CACACA_site1629],10.4
15,GTGAAATATGCAAACACACACGAGAAAAATGTATAT [CACACA_site7488],6.99
16,ATATTTAAATTTTGCACACGCATATGAAATTAGGAC [CACACA_site1035],10.5
17,ATAAATATTGGGTGCACACACATAATATATATATAT [CACACA_site2272],10.5
18,AAAATATTTATTACTTCACACATTATTGTATTTATA [CACACA_site5082],6.5
19,ACCACATTTTTTTTTGCATGTTGTTTAAAAAAAGGC [TGCATGCA_site137],6.74

row,Sequence,gcPBM binding intensity (ln)
1,TTATATGTATTTCTTTGTACACATTTTTATATATAT [XGTACX_site1462],7.16
2,TATTTTTATCAATTCACACATAAATATATTTATATG [CACACA_site5547],6.57
3,ATGTGATAGAAGTACACACACATATGTATTTATAAT [CACACA_site5075],6.7
4,AATGTGTTCATATATGCACACGCATATATATTATTG [CACACA_site9274],9.95
5,ATATATGTATGTTAGACACACATATTATAATATGTT [CACACA_site116],6.5
6,GATCCTGGTTCTTGTGGTACTTGTTCATTTGTTATA [XGTACX_site7164],6.69
7,AAGTATGTATCACAAAGTACTTAAGCATATATTTAA [XGTACX_site4121],6.57
8,TATATATATATATATATATATATATATATAATATTA [XGTACX_negctrl_site558],9.37
9,GTACTCTTCTCCAGACTGCACTATACGACTCGTACA [GTGCAC_site9770],7.35
10,CCTCTTAATATGTGCACACTAAATTATAACATAATT [CACACA_site3259],11.3
11,GATAGACACGTGCACACATGCAATACTTTATTCAGT [TGCATGCA_site778],10
12,TTTTTCCCCCTTTTTTTGATTTTTATCTTAATTCTA [TGCATGCA_negctrl_site287],5.85
13,TCATATAATATTTATATGCACACTTTTCTATATATA [CACACA_site4075],8.75
14,TTTTCTCTAAAAAGGTGTACAACTAATAATGCACTG [XGTACX_site6074],10.6
15,TATTCTTACACGTTTGCACACTAAAATATATATATA [CACACA_site435],9.97
16,TTTTTATTGTTGCTATATTTATAACAATTTATCATA [GTGCAC_negctrl_site75],6.6
17,CATGTGCATATTAAATGTACATATATACATATATAC [XGTACX_site857],10.2
18,TTTATCAAAATAAATGCACACAAATTGCACATATCT [CACACA_site8281],10.9
